Inconclusive results are not listed. A number with no mark means an inactive call. Activity calls are given as the source filed them. Calls come from the whole dose curve; as a rule, active = well fitted inhibition curve with a large enough effect; inconclusive = small, poorly fitted or top-dose-only effect; inactive = flat fitted curve, though single readings scatter.
Each compound was assayed on CRL-7250 (assay: Cytotoxic Profiling of Annotated Libraries Using Quantitative High-Throughput Screening (AID 1296008; note: nearly all actives have a fitted effect of over 60% in size)). Conditions: Five cell lines viability, CellTiter-Glo ATP luminescence, 48-72 h; max response: hits give low values.
Excerpt: Cell-based phenotypic screening is a commonly used approach to discover biological pathways, novel drug targets, chemical probes and high-quality hit-to-lead molecules. Many hits identified from high-throughput screening campaign are ruled out through a series of follow-up potency, selectivity/specificity, and cytotoxicity assays. Prioritization of molecules with little or no cytotoxicity for a more in-depth downstream evaluation influence the future direction of projects, so cytotoxicity profiling of the screening libraries at early stage is essential for increasing the likelihood of candidate success. […] For the annotated library, we also examined the primary targets and mechanistic pathways regularly associated with cell death. To our knowledge, this is the first study to use high-throughput screening to profile large libraries for cytotoxicity assessment in both normal and cancer cell lines. In summary, the results generated here constitutes a valuable resource for the scientific community and provides insight on identifying cytotoxic compounds with particular mechanisms of action, and prioritizing compounds with suitable cytotoxicity profile for further evaluation.
A pintool (Kalypsys) was used to transfer 23 nL of compound solution to the 1536-well assay plates. After 48 or 72 hr incubation at 37 degree Celsius, 5% CO2 and 95% humidity, 2.5 uL of CellTiter-Glo (Promega) was dispensed into each well using a dispenser (Aspect Automation, St. Paul, MN) with solenoid valves (Lee Valves, Westbrook CT). Plates were left at room temperature for 10 min before imaging the ATP-coupled luminescence using a ViewLux microplate imager (PerkinElmer, Waltham, MA).
% is set by controls: 0 for no effect and ±100 for the full control effect; potency is the fitted concentration of half-maximal effect.

Q: `COc1cc(-c2cc(-c3ccc(N4CCNCC4)cc3)cnc2C)cc(OC)c1OC` was tested. Which outcome did it give?
A: The outcome was “inactive”.

Q: For `CC(C)(C)c1ccc(CNC(=S)NCc2ccc(NS(C)(=O)=O)c(F)c2)cc1`, which max response is on record?
A: The max response was -28.3%.

Q: For `Cn1nccc1Nc1nccc(-c2ccn([C@H](CO)c3ccc(Cl)c(F)c3)c(=O)c2)n1`, which outcome is on record?
A: Its outcome is “inactive”.

Q: How did the outcome turn out when `CC(C)CCC[C@@H](C)[C@H]1CC[C@H]2[C@@H]3CC=C4C[C@@H](OC(=O)NCCN(C)C)CC[C@]4(C)[C@H]3CC[C@]12C` was run?
A: Its outcome is “inactive”.

Q: How did the max response turn out when `COc1ccc(Cl)cc1[C@@]1(F)C(=O)Nc2cc(C(F)(F)F)ccc21` was run?
A: The max response was -2.43%.

Q: `CCOC(=O)c1cccc(CNc2ccc(N(C)C(=O)Nc3ccccc3)cc2)c1` was tested. Which Potency did it give?
A: The Potency was 1.3 µM (active).

Q: For `CC/C(=C(\c1ccc(O)cc1)c1ccc(OCCNC)cc1)c1ccccc1`, which outcome is on record?
A: The outcome was “inactive”.

Q: How did the max response turn out when `C=C1CC[C@@H]2[C@](C)(CO)[C@H](O)CC[C@@]2(C)[C@@H]1C/C=C1/C(=O)OC[C@@H]1O` was run?
A: Its max response is -17.3%.

Q: Which max response does the source give for `COCCOCCOc1ccc(C2=N[C@@](C)(C(=O)O)CS2)c(O)c1` here?
A: The max response was -74.5%.

Q: For `CCCCOc1ccc(-c2cncc(C(=O)NCc3cccnc3N3CCOCC3)c2)cc1Cl`, which max response is on record?
A: The max response was -9.28%.

Q: `COc1ccc2c(c1)C[C@H](C(=O)Nc1ccc(-c3cn[nH]c3)cc1OCCN(C)C)CO2` was tested. Which Potency did it give?
A: The Potency was 20.6 µM (active).

Q: For `CNC(=O)c1cccc2cc(Oc3ccnc4cc(OCC5(N)CC5)c(OC)cc34)ccc12`, which Potency is on record?
A: Its Potency is 4.61 µM (active).

Q: How did the max response turn out when `CN(C)C(=O)c1cc2cnc(Nc3ccc(N4CCNCC4)cn3)nc2n1C1CCCC1` was run?
A: The max response was 3.25%.

Q: With `O=S(=O)(c1cccc2ccccc12)n1ccc2ccc(N3CCN4CCCC4C3)cc21` (stereo not given) as the compound, how does the max response read?
A: Its max response is -10.4%.

Q: For `CNc1ccc([N+](=O)[O-])cc1-n1cnc(-c2ccc(C(F)(F)F)cc2)c1`, which max response is on record?
A: Its max response is 1.42%.

Q: `CN(C)CCCNc1nc(CN2CCN(C(c3ccc(Cl)cc3)c3ccc(Cl)cc3)CC2)nc2ccccc12` was tested. Which max response did it give?
A: Its max response is 1.9%.

Q: With `Cn1cnc(-c2nccc3c(=O)[nH]c(OCCCC(F)(F)F)nc23)c1` as the compound, how does the Potency read?
A: Its Potency is 5.8 µM (active).

Q: Which Potency does the source give for `CC(=O)N1c2ccc(-c3ccc(C(=O)O)cc3)cc2C(Nc2ccc(Cl)cc2)CC1C` (stereo not given) here?
A: Its Potency is 1.03 µM (active).

Q: Which outcome does the source give for `CN(Cc1ccc(C(=O)O)cc1)c1ccc(OCc2c(-c3c(Cl)cccc3Cl)noc2C2CC2)nc1C(F)(F)F` here?
A: Its outcome is “inactive”.

Q: For `O=C(c1ccc(F)c(F)c1Nc1ccc(I)cc1F)N1CC(O)(C2CCCCN2)C1` (stereo not given), which Potency is on record?
A: Its Potency is 9.2 µM (active).

Q: For `O=C(c1ccc(F)c(F)c1Nc1ccc(I)cc1F)N1CC(O)([C@@H]2CCCCN2)C1`, which Potency is on record?
A: Its Potency is 7.31 µM (active).

Q: For `CC1CCN(c2cc(NC(=O)c3ccccc3)ncn2)CC1`, which max response is on record?
A: Its max response is -6.14%.

Q: How did the outcome turn out when `N#Cc1c[nH]c2c(C(=O)N3CCN(CCc4ccc(F)cc4)CC3)cccc12` was run?
A: The outcome was “inactive”.

Q: Which max response does the source give for `CC1CCN(C(c2ccc(F)cc2)c2ccc(C(C)C(=O)O)cc2-c2ccc(C(F)(F)F)cc2)CC1` (stereo not given) here?
A: The max response was -3.89%.

Q: Which max response does the source give for `OCC(CO)(CO)NCC(O)Cn1c2ccc(Cl)cc2c2cc(Cl)ccc21` (stereo not given) here?
A: The max response was -2.15%.

Q: With `Cc1ccccc1C(=O)Nc1ccc(C(=O)N2CCC[C@@H](O)c3cc(Cl)ccc32)c(C)c1` as the compound, how does the max response read?
A: Its max response is -3.25%.

Q: With `CC(=O)c1c(OCCN2CCCCC2)c(OCCC(C)c2ccc(F)cc2)c2oc(C)nc2c1C` (stereo not given) as the compound, how does the max response read?
A: Its max response is -7.29%.

Q: How did the max response turn out when `CC1CCC(n2c3cnccc3c3cnc(Nc4ccc5c(n4)CCN(C(=O)CO)C5)nc32)CC1` (stereo not given) was run?
A: The max response was -12.2%.

Q: For `COc1ccccc1-c1cc(Nc2cccc(CS(N)(=O)=O)c2)ncn1`, which Potency is on record?
A: Its Potency is 16.4 µM (active).

Q: How did the max response turn out when `CCC[C@@H](NC(=O)N1C(=O)C(CC)(CC)[C@@H]1Oc1ccc(C(=O)N2CCN(C)CC2)cc1)c1ccc2c(c1)OCO2` was run?
A: The max response was -1.89%.

Q: For `C=C(C)[C@@H]1CC[C@]2(C(=O)O)CC[C@]3(C)C(CCC4[C@@]5(C)C[C@@H](O)[C@H](O)C(C)(C)C5CC[C@]43C)C12` (stereo not given in full), which max response is on record?
A: The max response was 4.85%.

Q: For `COc1cccc(CNC(=O)Nc2nc(-c3ccncc3)cs2)c1`, which max response is on record?
A: Its max response is -25.8%.

Q: Which Potency does the source give for `CC1(C)CC[C@]2(C(=O)OC3OC(CO)C(O)C(O)C3O)CC[C@]3(C)C(=CCC4[C@@]5(C)CC[C@H](OC6OC(C(=O)O)C(O)C(O)C6O)C(CO)(CO)C5CC[C@]43C)[C@@H]2C1` (stereo not given in full) here?
A: Its Potency is 2.46 µM (active).

Q: `COc1ccc(C(=O)N(CCC(C)C)Cc2nc(C)c(C)n2Cc2ccccc2C)c(OC)c1` was tested. Which max response did it give?
A: Its max response is -0.877%.

Q: For `CC(C)N(CCCNC(=O)Nc1ccc(C(C)(C)C)cc1)C[C@H]1O[C@@H](n2cc(Br)c3c(N)ncnc32)[C@H](O)[C@@H]1O`, which max response is on record?
A: The max response was -23.7%.

Q: Which Potency does the source give for `CCOC(=O)c1cnn(-c2ccc(NC(=O)C(Cl)=C(Cl)Cl)cc2)c1C(F)(F)F` here?
A: The Potency was 20.6 µM (active).

Q: With `C/C=C(/COC(=O)/C(C)=C/C)C(=O)OC/C=C/c1ccc(OC)cc1` as the compound, how does the max response read?
A: The max response was -7.59%.

Q: Which outcome does the source give for `CCC(=O)c1cc(-c2ccc(Cl)cc2)n(-c2ccc(S(N)(=O)=O)cc2)c1C` here?
A: Its outcome is “inactive”.

Q: How did the Potency turn out when `Cc1ccc(CCCO)c(NCc2ccc3nc(NCCCN4CCOCC4)n(Cc4nc(C)ccc4O)c3c2)c1` was run?
A: The Potency was 23.1 µM (active).

Q: Which max response does the source give for `N#CCC(C1CCCC1)n1cc(-c2ncnc3[nH]ccc23)cn1` (stereo not given) here?
A: The max response was -27.8%.

Source: PubChem BioAssay (NCATS)
